Results taken from PubChem BioAssay AID1159580 (chemical genetic matrix, 2015).
The whole screen tested about 5,500 compounds, of which about 2,000 (36%) were called active. Inconclusive results (about 18%) are left out. Cut-off read from the data, not from the text of the source: active = normalized growth mostly below about 0.91 (no sharp cut-off); inconclusive = no clear call, values can overlap the other calls; inactive = mostly above about 0.92. Some of the results follow.

Test: chemical genetic growth profiling, strain panel (AID 1159580);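 note: tested at 20 µM; growth read once vehicle control cultures reached saturation at 30 °C; 1 = growth at the plate median or of vehicle wells; lower values mean less growth of the strain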
Conditions: growth OD

Measured: normalized growth

CCN(CC)CCNc1ccc(CO)c2sc3ccccc3c(=O)c12
inactive: S. cerevisiae deletion strains, locus YJR075W, strain HOC1, hits give low values 0.979 | S. cerevisiae deletion strains, locus YKL009W, strain mrt4, hits give low values 0.993 | S. cerevisiae deletion strains, locus YKL068W, hits give low values 1 | S. cerevisiae deletion strains, locus YKL085W, strain MDH1 (second series), hits give low values 0.996 | S. cerevisiae deletion strains, locus YKL085W, strain MDH1, hits give low values 0.996 | S. cerevisiae deletion strains, locus YKL160W, strain elf1, hits give low values 1.01 | S. cerevisiae deletion strains, locus YKL190W, strain CNB1, hits give low values 1 | S. cerevisiae deletion strains, locus YKR001C, strain vps1, hits give low values 1 | S. cerevisiae deletion strains, locus YKR026C, strain gcn3, hits give low values 1.02 | S. cerevisiae deletion strains, locus YKR091W, strain srl3, hits give low values 1.01 | S. cerevisiae deletion strains, locus YLL001W, strain dnm1, hits give low values 1.01 | S. cerevisiae deletion strains, locus YLL026W, hits give low values 1.01 | S. cerevisiae deletion strains, locus YLL041C, strain sdh2, hits give low values 0.991 | S. cerevisiae deletion strains, locus YLR027C, strain aat2, hits give low values 1.01 | S. cerevisiae deletion strains, locus YLR039C, strain RIC1, hits give low values 1.01 | S. cerevisiae deletion strains, locus YLR058C, strain SHM2, hits give low values 0.998 | S. cerevisiae deletion strains, locus YLR102C, strain apc9, hits give low values 1.02 | S. cerevisiae deletion strains, locus YLR113W, strain HOG1, hits give low values 1.05 | S. cerevisiae deletion strains, locus YLR221C, strain rsa3, hits give low values 1.01 | S. cerevisiae deletion strains, locus YLR258W, strain gsy2, hits give low values 1.01 | S. cerevisiae deletion strains, locus YLR262C, strain YPT6 (second series), hits give low values 1 | S. cerevisiae deletion strains, locus YLR262C, strain YPT6, hits give low values 1.01 | S. cerevisiae deletion strains, locus YLR268W, strain sec22, hits give low values 0.947 | S. cerevisiae deletion strains, locus YLR320W, strain mms22, hits give low values 1.01 | S. cerevisiae deletion strains, locus YLR330W, strain CHS5, hits give low values 1.01 | S. cerevisiae deletion strains, locus YLR342W, strain FKS1 (second series), hits give low values 0.938 | S. cerevisiae deletion strains, locus YLR342W, strain FKS1, hits give low values 1 | S. cerevisiae deletion strains, locus YLR357W, strain rsc2, hits give low values 1.04 | S. cerevisiae deletion strains, locus YLR370C, strain arc18, hits give low values 1.01 | S. cerevisiae deletion strains, locus YLR371W, strain rom2, hits give low values 1.01 | S. cerevisiae deletion strains, locus YLR384C, strain iki3, hits give low values 1.01 | S. cerevisiae deletion strains, locus YLR418C, strain cdc73, hits give low values 0.919 | S. cerevisiae deletion strains, locus YML016C, strain PPZ1, hits give low values 0.996 | S. cerevisiae deletion strains, locus YML032C, strain rad52, hits give low values 0.948 | S. cerevisiae deletion strains, locus YML120C, strain ndi1, hits give low values 1.02 | S. cerevisiae deletion strains, locus YML124C, strain tub3, hits give low values 1.01 | S. cerevisiae deletion strains, locus YMR058W, strain fet3, hits give low values 0.998 | S. cerevisiae deletion strains, locus YMR078C, strain ctf18, hits give low values 1.01 | S. cerevisiae deletion strains, locus YMR125W, strain sto1, hits give low values 1 | S. cerevisiae deletion strains, locus YMR129W, hits give low values 1 | S. cerevisiae deletion strains, locus YMR205C, strain PFK2, hits give low values 0.997 | S. cerevisiae deletion strains, locus YMR223W, strain ubp8, hits give low values 0.994 | S. cerevisiae deletion strains, locus YMR231W, strain pep5, hits give low values 1.01 | S. cerevisiae deletion strains, locus YMR263W, strain SAP30, hits give low values 0.985 | S. cerevisiae deletion strains, locus YMR307W, strain GAS1, hits give low values 1.01 | S. cerevisiae deletion strains, locus YNL067W, strain RPL9B, hits give low values 0.973 | S. cerevisiae deletion strains, locus YNL071W, strain lat1, hits give low values 1.01 | S. cerevisiae deletion strains, locus YNL128W, strain TEP1, hits give low values 0.992 | S. cerevisiae deletion strains, locus YNL153C, strain GIM3, hits give low values 0.962 | S. cerevisiae deletion strains, locus YNL183C, strain NPR1, hits give low values 0.952 | S. cerevisiae deletion strains, locus YNL209W, strain ssb2, hits give low values 1.02 | S. cerevisiae deletion strains, locus YNL233W, strain BNI4, hits give low values 0.955 | S. cerevisiae deletion strains, locus YNL248C, strain rpa49, hits give low values 1 | S. cerevisiae deletion strains, locus YNL250W, strain rad50, hits give low values 1 | S. cerevisiae deletion strains, locus YNL271C, strain bni1, hits give low values 1.01 | S. cerevisiae deletion strains, locus YNL298W, strain CLA4, hits give low values 1.01 | S. cerevisiae deletion strains, locus YNL307C, strain MCK1, hits give low values 0.962 | S. cerevisiae deletion strains, locus YNL322C, strain KRE1 (second series), hits give low values 1.01 | S. cerevisiae deletion strains, locus YNL322C, strain KRE1, hits give low values 1.01 | S. cerevisiae deletion strains, locus YNR049C, strain mso1, hits give low values 1.01 | S. cerevisiae deletion strains, locus YNR052C, strain pop2, hits give low values 1.01 | S. cerevisiae deletion strains, locus YOL006C, strain TOP1, hits give low values 0.883 | S. cerevisiae deletion strains, locus YOL012C, strain htz1 0.879 | S. cerevisiae deletion strains, locus YOL147C, strain pex11, hits give low values 1.02 | S. cerevisiae deletion strains, locus YOR001W, strain rrp6, hits give low values 1 | S. cerevisiae deletion strains, locus YOR061W, strain CKA2, hits give low values 1 | S. cerevisiae deletion strains, locus YOR069W, strain VPS5, hits give low values 0.993 | S. cerevisiae deletion strains, locus YOR070C, strain gyp1, hits give low values 1 | S. cerevisiae deletion strains, locus YOR080W, strain dia2, hits give low values 1.01 | S. cerevisiae deletion strains, locus YOR083W, strain WHI5, hits give low values 1 | S. cerevisiae deletion strains, locus YOR106W, strain vam3, hits give low values 1.02 | S. cerevisiae deletion strains, locus YOR136W, strain idh2, hits give low values 1.01 | S. cerevisiae deletion strains, locus YOR144C, strain elg1, hits give low values 1 | S. cerevisiae deletion strains, locus YOR184W, strain ser1, hits give low values 0.995 | S. cerevisiae deletion strains, locus YOR231W, strain MKK1, hits give low values 1.04 | S. cerevisiae deletion strains, locus YOR265W, strain rbl2, hits give low values 1 | S. cerevisiae deletion strains, locus YOR270C, strain vph1, hits give low values 0.976 | S. cerevisiae deletion strains, locus YOR290C, strain snf2, hits give low values 1.01 | S. cerevisiae deletion strains, locus YOR316C, strain cot1, hits give low values 1.01 | S. cerevisiae deletion strains, locus YPL051W, strain arl3, hits give low values 0.997 | S. cerevisiae deletion strains, locus YPL055C, strain LGE1, hits give low values 0.954 | S. cerevisiae deletion strains, locus YPL078C, strain atp4, hits give low values 1.01 | S. cerevisiae deletion strains, locus YPL106C, strain sse1, hits give low values 1.02 | S. cerevisiae deletion strains, locus YPL240C, strain hsp82, hits give low values 1.01 | S. cerevisiae deletion strains, locus YPL241C, strain CIN2, hits give low values 1.02 | S. cerevisiae deletion strains, locus YPL256C, strain CLN2, hits give low values 1.01 | S. cerevisiae deletion strains, locus YPR119W, strain clb2, hits give low values 1.02 | S. cerevisiae deletion strains, locus YPR141C, strain kar3, hits give low values 1.02 | S. cerevisiae deletion strains, locus YPR163C, strain tif3, hits give low values 0.996 | S. cerevisiae deletion strains, locus YPR167C, strain met16, hits give low values 1.01 | S. cerevisiae deletion strains, strain wtn01, hits give low values 0.988 | S. cerevisiae strains, strain wild type, hits give low values 1.01
